# Data as given in PubChem BioAssay AID624202 (National Center for Advancing Translational Sciences (NCATS), 2012).
# The whole screen tested about 380,000 compounds, of which about 4,000 (1.1%) were called active. Another 3% or so got no clear call; they are omitted. The full list was thinned out, with actives kept by preference. Values without a mark were called inactive. Calls follow the shape of the dose curve; as a rule, active = well fitted activation curve with a large enough effect; inconclusive = small, poorly fitted or top-dose-only effect; inactive = no such curve, though single readings can be large or run the other way.
# Assay: qHTS Assay to Identify Small Molecule Activators of BRCA1 Expression; also: nearly all actives have a fitted effect of over 80% in size
# Details: MCF7-BRCA1-FFLuc reporter, luminescence, 48 h; series mostly up to 46.1 µM; activation: at the top concentration
# Source text: Functionally, BRCA1 has been implicated in a wide array of cellular activities, including DNA damage repair, cell-cycle checkpoint control, growth inhibition, apoptosis, transcriptional regulation, chromatin remodeling, protein ubiquitylation, and mammary stem cell self-renewal and differentiation. Reduction in BRCA1 levels is associated with an increase in tumor growth and resistance to anti-estrogenic agents, such as tamoxifen, while an increase in BRCA1 expression leads to cell growth arrest and apoptosis. […] The frequent loss of BRCA1 expression in invasive breast cancers in the absence of somatic mutation has been attributed to numerous mechanisms, including hypermethylation of the BRCA1 promoter, exaggerated ubiquitylation of BRCA1 protein, and improper intracellular localization. […] Basal-like breast cancers (BLBCs) are associated with an aggressive clinical course, resistance to chemotherapy, and typically lack expression of estrogen receptor (ER), progesterone receptor (PR), and epidermal growth factor receptor 2 (HER2). BLBCs account for 10-17% of all breast cancers, have few therapeutic options, and are considered the biggest unmet need in the treatment of breast cancer. Conversely, tumors which maintain expression of functional BRCA1 are almost uniformly luminal type cancers, and are accordingly associated with more indolent clinical courses, responsiveness to endocrine therapies, and improved survival.
# As such, it is possible that an increase in BRCA1 expression would enable cellular differentiation and restore tumor suppressor function, resulting in delayed tumor growth and less aggressive, more treatable breast cancers. The long term goal of this proposal is to develop a novel prevention or therapeutic agent for breast cancer patients. To accomplish this goal, the overall objective of this proposal is to access the resources provided by the NIH Molecular Libraries Roadmap Initiative and the Molecular Libraries Probe Production Centers Network (MLPCN) to discover and develop new chemical activator probes that will increase BRCA1 expression and function.
# NIH Molecular Libraries Probe Production Network [MLPCN]
# NIH Chemical Genomics Center [NCGC]
# PI Name: Lisa Harlan-Williams, University of Kansas Medical Center
# 5microl of MCF7-BRCA1-FFLuc cell suspension (400 cells/microl in phenol-red free MEM) are dispensed into Greiner white solid bottom 1536-well assay plates, yielding a final well density of 2000 cells/well. Plates are incubated for 2 hours at 37 degrees C in 5% humidified CO2 to allow cell attachment. Compounds are then transferred via Kalypsys pin tool equipped with 1536-pin array (10nl slotted pins, V&P Scientific, San Diego, CA). The plates are then incubated at 37 degrees C in 5% humidified CO2 for 48 hours. The NCGC in-house luciferase substrate reagent, Buglite, is then added (2.5microl) and plates incubated for 15 minutes, before being transferred to a ViewLux high-throughput CCD imager (PerkinElmer) wherein single end-point measurements of luminescence are acquired using a clear filter. The positive control compound, genistein, will be pinned into dedicated control columns on each plate, including a 16-point 1:3 titration in duplicate, as well as a 10microM maximum activation control, allowing for the normalization of screening activity. DMSO will be pinned into a separate column as a negative control.
# All screening operations will be performed on a fully integrated robotic system (Kalypsys, San Diego, CA) containing one RX-130 and two RX-90 anthropomorphic robotic arms (Staubli, Duncan, SC). Library plates will be screened starting from the lowest and proceeding to the highest concentration. Vehicle-only plates, with DMSO being pin-transferred to columns 5-48, will be inserted uniformly at the beginning and the end of each library in order to monitor and record any shifts in the background, which can be affected by reagent dispensers or loss in enzyme activity over time. […]
# Potency is read from the fitted curve at half-maximal effect.
SMILES,activation [%],Potency
O=C(c1cccs1)N1CCCC(c2nc(-c3ccc(F)cc3)no2)C1 (centres undefined),78.6,–
CCc1ccccc1NC(=O)Cn1c(=O)n(CC2CCC(C(=O)NCCc3ccccc3)CC2)c(=O)c2ccccc21 (centres undefined),5.1,–
Fc1ccc(COc2cccc(-c3n[nH]c(=S)o3)c2)cc1,0.968,–
CCn1cc(C(=O)N(C)Cc2ccccc2)c(=O)c2cc(S(=O)(=O)N3CCCCCC3)ccc21,-20.1,–
CCCN(CCC)c1ccc(C(O)c2nnc(-c3ccccc3)o2)cc1 (centres undefined),24.9,–
O=C(CSc1nnc(-c2c[nH]c3ccccc23)o1)c1ccccc1,–,12.6 µM (active)
O=C1O/C(=C\c2ccc(O)cc2)C(O)=C1c1ccc(O)cc1,13.3,–
C(=Nc1ccc(/C=C/c2ccnc3ccccc23)cc1)c1cc2c3c(c1)CCCN3CCC2,5.17,–
Cc1cc(C)cc(NC(=O)CSc2ccccc2)c1,65,–
Cc1ccc(S(=O)(=O)N2CCN(c3nc(-n4cnc5ccccc54)nc4ccccc34)CC2)cc1,1.6,–
N#Cc1cccc(CSc2ncnc(N)n2)c1,-4.83,–
CCCCn1c(CNC(=O)C23CC4CC(CC(C4)C2)C3)nnc1SCC(=O)Nc1ccc(C)cc1,-13.4,–
Nc1cc(N)nc(SCc2cccc(F)c2)n1,–,12.6 µM (active)
COc1ccc(Cc2nc3ccc(C(=O)NCc4ccc(OC)cc4OC)cc3o2)cc1,-11.6,–
Cc1cc(C)cc(-n2ccnc2SCC(=O)Nc2nc3ccccc3s2)c1,9.67,–
CCc1nc2onc(C)c2c(=O)n1CC(=O)O,0.973,–
CCOC(=O)CC1(NC(=O)c2cc(COc3cncc(Cl)c3)on2)CCCCC1,-2.02,–
COc1ccccc1C(=O)NCCn1cc(SCc2ccccc2Cl)c2ccccc21,-56.6,–
CCOC(=O)Cn1c(=O)n(-c2ccccc2OC)c2nc(-c3cccc(F)c3)nc(C(N)=O)c21,-41.4,–
C/C(=N/NC(=O)c1ccc(NC(=O)c2ccc(F)cc2)cc1)c1ccccc1,–,12.6 µM (active)
COc1ccc(-c2cc(C(F)(F)F)nc(SCC(=O)N(C)Cc3ccccc3)n2)cc1OC,-44.2,–
CCc1nn(CC(=O)NCC(C)c2ccccc2)c(=O)c2cc3occc3n12 (centres undefined),10.8,–

SMILES,activation [%],Potency
Cc1ccc(NC(=O)CN2C(=O)CC(C)Sc3ccccc32)c(C)c1 (centres undefined),-19.1,–
COc1cccc(NC(=O)COc2cccnc2[N+](=O)[O-])c1,84.5,–
COc1ccc(-n2cnc3cc(NCc4ccco4)ccc32)cc1,–,8.91 µM (active)
CCCCCCOC(=O)NCC(O)c1ccccc1 (centres undefined),–,2.82 µM (active)
CCOC(=O)Cc1ccc(NC(=O)Nc2c[nH]c(=O)[nH]c2=O)cc1,9.34,–
CCOC(=O)c1c(C)[nH]c(C)c1S(=O)(=O)N(C)CC(=O)N1CCN(c2ccccc2)CC1,3.46,–
CN(C)c1ccc(/C=N\Nc2ccc([N+](=O)[O-])cc2[N+](=O)[O-])cc1Cl,4.33,–
O=C(CSc1nc2ccccc2o1)N/N=C/c1ccccc1C(=O)O,30.4,–
Brc1cccc(-c2nnn3c2nc(NC2CCCCC2)c2ccccc23)c1,-3.57,–
S=C(NCc1ccco1)Nc1ccc2c(c1)OCCO2,39.2,–
COc1ccc(-n2c(=O)c3c(c4cc(OC)ccc4n3C)n(Cc3cccc(C)c3)c2=O)cc1,-15.1,–
COc1ccc(CCNc2nc(-c3ccc(F)cc3)cc(C(F)(F)F)n2)cc1OC,-34.7,–
COc1ccc(-c2nc(C)c(CCNC(=O)c3ccc(C(F)(F)F)cc3)s2)cc1OC,8.95,–
CN(C(=O)CSc1nc2ccc(NC(=O)COc3ccccc3)cc2s1)c1ccccc1,-4.92,–
Cc1ccc(NC(=O)c2csc3c2CCCC3)cc1,–,12.6 µM (active)
Cc1c(CCO)sc[n+]1CC(=O)c1ccc2ccccc2c1,16.3,–
CC(C)(C)NC(=O)Cn1nnc(-c2ccccc2Cl)n1,–,12.6 µM (active)
O=C(/C=C/c1ccc(Cl)cc1Cl)NCc1ccco1,–,11.2 µM (active)
C/C(=N\NC(=S)Nc1ccc(C)cc1)c1cc2ccccc2o1,-20.3,–
O=C(NCCC1=CCCCC1)c1ccc(-n2cncn2)cc1,–,3.16 µM (active)
CCS(=O)(=O)N1CCc2cc(C(=O)NCc3ccc(C)cc3)ccc21,0,–
Cc1cc(C(=O)COc2ccc(Br)cc2F)c(C)n1C1CC1,45.1,–

SMILES,activation [%],Potency
COc1cc2[nH]c(O)c(C=O)c2cc1OC,1.23,–
COc1cccc(C(O)c2nc(-c3ccc(C)c(C)c3)cs2)c1 (centres undefined),35.3,–
COc1cccc2sc3cc(NCC[C@@H]4CCCN4C)ccc3c(=O)c12,–,11.2 µM (active)
O=C(CSc1ccccc1)Nc1ccc(NC(=O)c2ccco2)cc1,–,11.2 µM (active)
Cc1cc(C)cc(NC(=O)Cn2c(=O)c3ccccc3n3nncc23)c1,7.25,–
CC(=O)c1ccc(NC(=O)c2nc(-c3ccc(C)cc3)n3c2CCCCC3)cc1,-35.8,–
CC(C)(C)c1ccc(OC2=CS(=O)(=O)c3ccccc32)cc1,–,12.6 µM (active)
N#Cc1ccc(C2N=C(c3ccccc3)NO2)cc1 (centres undefined),–,2.51 µM (active)
COc1ccc(-c2nc3ccccc3s2)cc1NC(=O)COc1ccccc1C,0,–
CCc1ccccc1OCC(=O)Nc1ccc2c(c1)OCCO2,94.9,–
CCc1cccc(NC(=O)CSc2nccn2C)c1,–,12.6 µM (active)
Cc1cc(/C=C2/SC(=O)N(CC(=O)OC(C)C)C2=O)c(C)n1C,–,2.51 µM (active)
COC(=O)C1=C(C(=O)OC)[C@@H]2N(Cc3ccccc3)c3ccccc3[C@@]23C[C@@H](C(=O)OC)N(S(=O)(=O)c2ccc(C(F)(F)F)cc2)C3=N1,-3.67,–
Cc1ccc(CSc2nnc(-c3cnccn3)n2C)cc1,0,–
O=C(NCC12CC3CC(CC(C3)C1)C2)c1cc2nc(-c3ccccc3)cc(C(F)(F)F)n2n1,4.13,–
CC(C)(C)NC(=O)CSc1nc(-c2ccc(F)cc2)cc(C(F)(F)F)n1,-3.74,–
COCCCN1C(=O)c2ccc(C(=O)Nc3ccc(OC)cc3OC)cc2C1=O,-22.3,–
CCc1c(O)nc(SCC(=O)N2CCCCC2)n(-c2ccccc2C)c1=O,6.28,–
COc1cc(OC)c(/C=C/c2ccnc3ccccc23)c(OC)c1,-43.7,–
CC(=O)Cn1ncc(N2CCOCC2)c(Br)c1=O,0.15,–
CCCN(CCC)C(=O)Cn1c(=O)n(-c2ccc(Cl)cc2)c(=O)c2c3c(sc21)CCCCC3,0.395,–
COc1cccc(C(=O)c2sc3nc(-c4ccccc4)cc(C(F)(F)F)c3c2N)c1,-16.2,–

SMILES,activation [%],Potency
COc1cncc(-c2cnc3sc(NCCc4ccccn4)nn23)c1,-32.3,–
CCN(CC)/[N+]([O-])=N/OCOC(=O)Cc1c(C)n(C(=O)c2ccc(Cl)cc2)c2ccc(OC)cc12,-16,–
CCN(CC)S(=O)(=O)c1ccc(-c2cn3ccc(C)cc3n2)cc1,–,3.55 µM (active)
Cc1cc(C)c(NC(=O)CN2CCCCCC2)c(C)c1,86.6,–
Oc1ccc(Cl)cc1C1C=C(c2ccc3c(c2)OCO3)NC(c2c(F)cccc2Cl)N1 (centres undefined),-40.2,–
CCOC(=O)N1CCN(S(=O)(=O)c2ccc(C(=O)Nc3ccc(F)cc3F)cc2)CC1,-70.1,–
Cc1ccc(-c2nc(-c3ccncc3)no2)c(C)c1,–,5.01 µM (active)
COc1ccccc1C(=O)OCc1cc(=O)n2nc(-c3cccs3)sc2n1,-16.9,–
Cc1cccc(N2CCN(c3ccc(C(=O)O)cc3NC(=O)c3ccccc3F)CC2C)c1 (centres undefined),27,–
COc1cc(Cl)c(C)cc1NC(=O)CN1CCCCCC1,15.9,–
O=C(Cc1cccc2ccccc12)Nc1ccc2oc(-c3ccccc3)nc2c1,–,11.2 µM (active)
COc1ccc(/C=C/c2ccnc3ccccc23)cc1OC,-23.9,–
Cc1ccc(Cn2c(=O)n(CCCC(=O)NCc3ccccc3Cl)c(=O)c3ccccc32)cc1,0,–
CN1CCN(S(=O)(=O)c2ccc(NC(=O)c3ccco3)cc2)CC1,55.6,–
CC(C)(C)c1ccc(C(=O)C[n+]2cccc3cc(Cl)ccc32)cc1,-79,–
CCCN1CN=C(NS(=O)(=O)c2ccc(NC(C)=O)cc2)NC1,12.3,–
Cc1ccc(/C=N/NC(=O)CSc2nc3ccccc3o2)cc1,–,11.2 µM (active)
O=C(CC1Oc2ccccc2NC1=O)NCc1ccc(F)cc1 (centres undefined),12.5,–
CCCCCN1CC(O)=C(c2nc(-c3ccc(Cl)cc3)cs2)C1=N,3.59,–
Cc1cc(N2CCN(c3cccc(C(F)(F)F)c3)CC2)n2nc(-c3ccccc3)nc2n1,-34.4,–
CCOC(=O)c1oc2ccc(S(=O)(=O)n3nc(-c4ccccc4OC)cc3N)cc2c1C,4.41,–
CC(C)(C)OC(=O)NCCCCCC(=O)N/N=C/c1coc2ccccc2c1=O,–,11.2 µM (active)

SMILES,activation [%],Potency
Cn1c(SCC(=O)c2ccc(F)cc2)nnc1-c1ccccn1,30.7,–
Brc1ccccc1C1N=C(c2ccccc2)NO1 (centres undefined),42.9,–
Cc1ccccc1-n1c(C)cc(/C=N/NC(=O)c2ccc(CN3CCOCC3)cc2)c1C,-10.3,–
CCOc1ccc(OCC)c(NC(=O)c2c(C)nn(-c3ccccc3)c2-n2cccc2)c1,65.8,–
CCOC(=O)c1c(NC(=O)CSc2cn(CCNC(=O)c3cccc(C(F)(F)F)c3)c3ccccc23)sc2c1CCC2,10.6,–
COCCN(C(=O)c1ccco1)c1nnc(-c2ccc(OC)cc2)s1,–,7.08 µM (active)
COc1cccc(NC(=O)CSc2cc(=O)n(C)c3ccc(Cl)cc23)c1,13.2,–
c1csc(-c2nc(-c3ccncc3)no2)c1,–,4.47 µM (active)
CC(OC(=O)CNC(=O)c1ccc(Cl)c([N+](=O)[O-])c1)C(=O)NCc1ccco1 (centres undefined),-3,–
CCOC(=O)c1ccc(NC(=O)c2csc3c2CCCCC3)cc1,34.8,–
CC(Oc1ccc(Cl)cc1)C(=O)OCC(=O)Nc1ncc(Cl)cc1Cl (centres undefined),33.4,–
O=C(Nc1cnn(Cc2ccc(Cl)cc2)c1)C1CCCC1,7.68,–
CCn1cc(C(=O)NCCc2ccccc2)c(=O)c2cc(S(=O)(=O)N3CCCCCC3)ccc21,21.6,–
COc1cccc(CNC(=O)CN2C(=O)CCc3cc(S(=O)(=O)N4CCOCC4)ccc32)c1,11.1,–
COc1ccc2c(c1)c(=O)c(S(=O)(=O)c1ccc(F)cc1)cn2CC(=O)Nc1ccc(C)cc1C,-0.838,–
Nc1[nH][nH]c(=O)c1N=Nc1ccc2c(c1)OCO2,–,12.6 µM (active)
O=C1COc2ccc(-c3csc(-c4ccc(Cl)cc4)n3)cc2N1,-0.092,–
COc1cc2[nH]c(C)c(CCN3CCN(c4ccccc4)CC3)c2cc1OC,8.7,–
O=C(COC(=O)c1ccccc1OCCOc1ccccc1)Nc1cccc(Br)c1,27.6,–
CCN(CC)C(=O)CSc1nnc(-c2ccc(S(=O)(=O)NCc3ccccc3Cl)cc2)o1,-7.09,–
COC(=O)[C@H](Cc1ccccc1)NC(=O)Nc1ccc(S(N)(=O)=O)cc1,-8.89,–
